From PubChem
The full list was thinned out, with hits kept by preference.
CHX counter: counter-screen for Shiga toxin inhibitors: cycloheximide protein synthesis inhibition | cell reporter, cycloheximide protein synthesis inhibition counterscreen | 12% of 300,000 active | max response, %; in the data active = max response mostly above about 13%, no sharp cut-off; inactive = mostly below about 14%; also: read at 38.3 µM for the half of the compounds with a filed dose
AMA1 RON2 block: inhibitors of Plasmodium falciparum AMA1-RON2 interaction. AlphaScreen AMA1-biotinylated RON2 peptide binding. Potency, µM (top dose mostly 58.2 µM), most hits filed as inhibitors. 0.2% of 360,000 active. AID 720542; also: nearly all actives have a fitted effect of over 45% in size
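AMA1 (3D7) with his tag at 25 nM final met compounds first, then biotinylated RON2 peptide at 25 nM; detection used donor plus acceptor beads, 10 µg/mL apiece, read by AlphaScreen after 30 min at room temperature.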
AmpC inh detg: blocks E. coli AmpC beta-lactamase in detergent assay; P00811; AmpC hydrolysis of nitrocefin, absorbance 480 nm, 0.01% Triton; Potency, µM (doses to about 114 µM), actives largely listed as inhibitors; 0.041% of 370,000 active; AID 485294; also: nearly all actives have a fitted effect of over 25% in size
Target sequence (P00811 whole entry, looked up): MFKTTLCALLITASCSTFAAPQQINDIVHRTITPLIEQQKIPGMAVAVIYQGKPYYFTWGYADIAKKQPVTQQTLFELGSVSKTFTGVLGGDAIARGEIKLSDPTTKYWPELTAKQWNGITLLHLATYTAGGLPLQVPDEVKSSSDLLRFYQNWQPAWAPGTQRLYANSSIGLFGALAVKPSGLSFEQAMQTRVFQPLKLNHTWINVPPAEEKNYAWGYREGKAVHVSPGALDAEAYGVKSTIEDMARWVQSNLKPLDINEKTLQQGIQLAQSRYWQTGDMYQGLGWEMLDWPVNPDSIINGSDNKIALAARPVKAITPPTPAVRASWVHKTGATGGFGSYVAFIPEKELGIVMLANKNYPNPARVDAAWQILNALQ
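AmpC (5.3 nM in the dispensed reagent) in 20 mM phosphate pH 7.0 with 0.01% (detergent screen) or 0.0001% Triton X-100 was preincubated with compounds for 15 min at room temperature. Nitrocefin was then added from an 800 uM solution, and hydrolysis was followed at 480 nm.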
AmpC inh no detg: blocks E. coli AmpC beta-lactamase in detergent-free assay. 0.52% of 330,000 active. P00811. Potency, µM (top dose mostly 57.1 µM), most hits filed as inhibitors. AmpC nitrocefin hydrolysis, absorbance 480 nm, 0.0001% Triton; also: nearly all actives have a fitted effect of over 20% in size
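AmpC (5.3 nM in the dispensed reagent) in 20 mM phosphate pH 7.0 with 0.01% (detergent screen) or 0.0001% Triton X-100 was preincubated with compounds for 15 min at room temperature. Nitrocefin was then added from an 800 uM solution, and hydrolysis was followed at 480 nm.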
SARS PLP yeast: SARS-CoV PLP inhibition in yeast | S. cerevisiae expressing SARS-CoV PLpro, growth rescue | Potency, µM (series often up to 32.9 µM), hits mostly activators | 0.19% of 330,000 active | AID 485353; calls by dose curve; also: nearly all actives have a fitted effect of over 55% in size
Shiga toxin inh: inhibitors of Shiga toxin in Vero cells; Vero cells, Shiga toxin protein synthesis inhibition reporter; inhibition, % at 38.7 µM; 9.2% of 290,000 active; AID 2315; in the data active = inhibition mostly above about 28%, no sharp cut-off; inactive = mostly below about 43%
A number is an active result; 0 = inactive; ? = inconclusive; - = no result given; + = active, no number; [ ] = remark or other dose. Unless noted, calls follow the shape of the dose curve; as a rule, active = well fitted curve in the direction sought with a large enough effect; inconclusive = small, poorly fitted or top-dose-only effect, or another doubt; inactive = no such curve, though single readings can be large; an effect the other way counts as inactive or inconclusive.

SMILES | CHX counter | AMA1 RON2 block | AmpC inh detg | AmpC inh no detg | SARS PLP yeast | Shiga toxin inh
Cc1ccc(S(=O)(=O)Nc2ncc(C(F)(F)F)cc2Cl)cc1 | 0 | 0 | 0 | 0 | 0 | 0
Cc1ccc(OCC(=O)Nc2ccc(S(=O)(=O)Nc3cc(C)nc(C)n3)cc2)c(C)c1 | - | 0 | ? | 0 | 0 | -
O=S(=O)(NCc1ccccn1)c1ccc(Cl)c(C(F)(F)F)c1 | 0 | 0 | 0 | 0 | 0 | 0
O=C(N/N=C/c1ccc[nH]1)c1ccc(Cl)cc1 | 34 | 0 | 0 | 0 | 0 | 39
CC(/C=C/C=C/c1ccccc1)=N/NC(=O)CNc1ccc(C)cc1 | 35.3 | 0 | 0 | 0 | 0 | 0
Cc1nn(-c2ccccc2)c(=S)c2ccccc12 | 19.9 | 0 | 0 | 0 | 0 | 60.1
O=c1[nH]c2sc3c(c2c2nncn12)CCCC3 | 0 | 0 | 0 | 0 | 0 | 0
C=CCn1c(=O)c2ccccc2n2c(SCc3nc4ccccc4s3)nnc12 | 45 | 0 | 0 | 0 | 0 | 131
CCCCNc1c(-c2cccc(-c3cc(C(C)=O)cs3)c2)nc2ccc(C)cn12 | - | 0 | 0 | 0 | 0 | -
Cc1cc(/C=C\c2ccccc2)nc2ccccc12 | 30.3 | 0 | 0 | 0 | 0 | 119.5
O=C(COc1cccc(NC(=O)c2ccccc2)c1)c1ccccc1 | 0 | 0 | 0 | 0 | 0 | 0
CCOC(=O)CNC(=O)N1CCCC(CNS(=O)(=O)Cc2ccccc2)C1 (centres undefined) | 0 | 0 | 0 | 0 | 0 | 0
O=C(NC1CCCC1)C(c1ccc(N2CCOCC2)cc1)N(Cc1ccco1)C(=O)c1ccco1 (centres undefined) | 0 | 0 | 0 | 0 | 0 | 0
Cc1ccccc1Nc1cc(C)c2c(O)cccc2n1 | 23 | 0 | ? | 0 | 0 | 0
Cn1c(CN2CCOCC2)nnc1SCC(=O)Nc1ccc2c(c1)OCCO2 | 0 | 0 | 0 | 0 | 0 | 0
O=c1c2ccccc2oc2cc(C#CC3(O)CCCCC3)ccc12 | - | 0 | - | - | - | -
O=c1[nH]nc2c3ccccc3cnn12 | 0 | 0 | 0 | 0 | 0 | 0
CCc1ccc(OCC(=O)Nc2ccc(-c3nc4ncccc4o3)cc2)cc1 | - | - | 0 | - | - | -
CCN1C[C@@H]2[C@@H]3C(=O)N(C)C(=O)[C@@H]3[C@](CC)(C1=O)N2C(=O)c1ccc(C(F)(F)F)cc1 | - | 0 | - | - | - | -
O=C(N/N=C/c1ccccc1O)C(=O)N1CCCCCC1 | 20 | 0 | 0 | 0 | 0 | 0
COc1cccc(Nc2nc(-c3sc(N)nc3C)cs2)c1 | 23 | 0 | 0 | 0 | 0 | +
CC1=CCC(C(=O)O)C(C(=O)Nc2ccc(-c3nc4ccc(C)cc4s3)cc2)C1 (centres undefined) | 53.7 | 0 | 0 | 0 | 0 | 104.4
CCNC(=O)CSc1nnc(-c2cccs2)o1 | 0 | 0 | 0 | 0 | 0 | 0
COc1cc(OC)cc(C(=O)Nc2cccc(NC(=O)c3ccccc3)c2)c1 | 0 | 0 | 0 | 0 | 0 | 0
O=C(Cc1ccc(Cl)cc1)Nc1ccc(-c2cc3ccccc3oc2=O)c(Cl)c1 | 0 | 0 | 0 | ? | 0 | 0
SMILES | CHX counter | AMA1 RON2 block | AmpC inh detg | AmpC inh no detg | SARS PLP yeast | Shiga toxin inh
CC(=O)Nc1nc(-c2cccc3ccccc23)cs1 | 15 | 0 | ? | 0 | 0 | 0
COc1ccc(-c2csc(C(C)(O)c3ccncc3)n2)cc1OC (centres undefined) | - | 0 | - | - | - | -
Cc1ccc(NC(=O)C2=C(O)c3ccccc3N(C)S2(=O)=O)cc1 | 33.5 | 0 | 0 | 0 | 0 | 0
COc1ccc(-c2nc3cc(NC(=O)Cc4ccc(OC)c(OC)c4)ccc3o2)cc1 | 25 | 0 | ? | 0 | 0 | 34
CSc1ccccc1NC(=O)CN1CCCCC1 | 0 | 0 | 0 | 0[11.4 µM] | 0 | 0
COC(=O)/C=c1/sc2n(c1=O)CCN=2 | 0 | 0 | 0 | 0 | 0 | 0
Cc1ccn2c(Nc3ccc4c(c3)OCCO4)c(-c3ccc(N(C)C)cc3)nc2c1 | - | - | 0 | - | - | -
COc1ccc(-c2csc(N3CCOCC3)n2)cc1OC | 51 | 0 | 0 | 0 | 0 | 75
Cn1c(SCC2CCCCC2)nnc1-c1ccncc1 | 16 | 0 | 0 | 0 | 0 | 0
O=S(=O)(Nc1cc(O)cc2cccnc12)c1ccc(Br)s1 | 0 | - | - | - | - | 0
CC(=O)c1cc(C#N)c(SCC(=O)OC(C)(C)C)nc1C | 19 | 0 | 0 | 0 | 0 | 0
